The assay concerns VDR:RXRa (NR concentration 270 nM, RXRa partner concentration 90 nM). The assay can be described thus: PBM binding z-score (relative to random genomic background probes); higher = stronger binding; sequences stand for … in GC…GCGATTGACAGCGTAGAATGAAGG
The protocol:
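Protein-binding microarray (Agilent 4x180K custom design, double-stranded 60-nt probes: 5' GC cap, 34-nt variable region, 24-nt constant primer region; full probe sequence given). Purified or IVT nuclear receptor:RXRα heterodimers (3:1 NR:RXRα, mostly 270:90 nM) or homodimers were incubated for 1 h in PBS with 2% milk and no ligand, then detected with Alexa488 antibodies. Fluorescence from o1-orientation probes (~5 replicates averaged) was converted to z-scores against 500 random hg19 background probes. Variable regions are seed direct-repeat (DR0–DR5) sites, all their single-nucleotide variants and half-site ablations.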
Take CGTCCAAGGTCATAGGAAGTCAGTGAAGACAGAT: the PBM binding z-score is 4.21.
Under AGAATGAGGATATACGTAGATCAGGGAAGAAAGT stands -0.427; under CTCGAAAGGTAGGTTGAGGTGAGTATACGGATAA, 0.309.
The result for CGTCCAAGGTCAGAGAGGTGAGTGAATGCCGAGT reads 4.78; that for GGAACGAGGGCAAAGTTGATGGCATCTGTCGACG, 1.51.
Under GCGACTGGGGCATCAGCAGGATACCATAACTTAA stands -0.816; under ACAATTAGTTGACTTAGGGCAACCGATACGACGC, 0.376; under TCTAGTTGGTCCAAGGTCACACACTCGAAATGCG, 3.77.
In turn, TGAAGGAGGTTATAAGATCAGGGAACGTTGCAAA gave a PBM binding z-score of 0.323.
As for TCTTGTAGACCAAGCAGGTTAAGAAAGCCTGAGT, the PBM binding z-score is 0.582.
The result for CCTCGGAGGACATCAGGAGGTCAGAGCTGCCAGA reads 1.99; that for TCATATGGGTAAAGGTGAAAGTCGAACGATATGA, 0.608; that for GCTTACGGGTCAAAGGTTATAGCATGAATAGAAT, 5.86.
The result for ACAGACAGGCGATGAAGGTAACTCAGGCTATCAT reads -0.262; that for GCATATAGGTACTACAAGGTGAAAGTCCGATTGT, 0.143.
Under TCATATAGGTAAAGGTGAAATTCGAACGATATGA stands 1.03.
For the sequence TCTTGTAGATCAGCAGGTTAAGACAGCTGGCCAA, the PBM binding z-score was determined as 0.176.
The result for ACTAGCAGGCCAAGGTTCACTCAAGATTAGTCCG reads 2.01.
Under CCAGACAGGTGAGAAGGTTACTCAGCCTCGATTA stands 0.635; under CCTTACGGGTCACTGACAGGTTATAGCATTTGGA, 3.8.
Under TCTATTAGTTGAATGGCAACCGACGAGTCCGTTT stands 0.746.
Regarding GATACAGGGTCAGCTAGAGGCCAGAGTATGGAAA, the PBM binding z-score came out at 3.33.
Under TAGCCTAGGTCATTCAAGGGCCAGTATAGAAAGC stands 2.89; under GCTGCTAGGTCAGGTTGGTCAGTTAACGGGTACG, 1.02.
Consider CGTCAAAGTTCAACTAAGGGAACGTAAAGCACGC, for which the PBM binding z-score worked out at 4.35.
Sequence CCTACTGGGCCAAGATCATTGATCAGTCAAAGCA gave a PBM binding z-score of -0.601.
The result for ACTAGCAGGCAAAGGGTCACTCAAGATTAGTCCG reads 2.98.
Turning to GCTTGTAGAACAAGGTTAAGAAAGACTAAGCTAA, the PBM binding z-score turned out to be 0.106.
Under CAAACTAGGTCACCGGAAGGTCAGAGTCCGCATG stands 4.86; under CCTAGTTGGTCAGGAGGTCTCACACCGGATATGA, 0.189.
The result for TCTTGTAGATCATGCAGGTTAAGAAAGCCTGAGT reads 0.976; that for CCTACTGGGCCACGAAAGGTCAGTGATTCAGTGA, 1.72; that for CAAACTAGGTCACAGAGCTCAAAGTCCGTGCGTA, 3.09.
The result for AGAATGCGGTTATACGTAGATCAGGGAAGAAAGT reads -0.334; that for ATATGTAGGTTGCATCCGGGTCATTCAGGCTATG, 3.47.
The sequence CTCGAAATGTCGTGCTCAGGTGAGTATACCAAAC showed a PBM binding z-score of 0.0153.
The result for ATCTCTAGGTTAGACTCAGTTCAGTGAAGAACGC reads 1.7.
The result for ACTATTAATTGACTTAGGGCAACCGATACGACGC reads 0.425; that for CTCGAAAGGTCCTGCTCAGGTGAGTATACCAAAC, -0.0691.
Under CCAGACAGGTGAGAAAGTAACTCAGCCTCGATTA stands 0.0167.

(Values after the supplement of paper PMC6555819.)
